# According to paper PMC4336329 (PLoS ONE, 2015):
# Screen size: about 310,000 compounds; about 14,000 (4.5%) showed an effect of 50% or more. The effect is printed as a negative number. What follows is part of a selection rich in strong results, with near analogues and random picks from the rest.
# Biological target: human ether-à-go-go-related gene (hERG) potassium channel (human, UniProt Q12809)
# Test: primary screen, population patch clamp on CHO cells stably expressing hERG; higher = less effect of the substance
# 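Also: peak tail current of the secondary pulse compared with the same well before compound.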
# Sequence of human ether-à-go-go-related gene (hERG) potassium channel (Q12809 whole entry, looked up): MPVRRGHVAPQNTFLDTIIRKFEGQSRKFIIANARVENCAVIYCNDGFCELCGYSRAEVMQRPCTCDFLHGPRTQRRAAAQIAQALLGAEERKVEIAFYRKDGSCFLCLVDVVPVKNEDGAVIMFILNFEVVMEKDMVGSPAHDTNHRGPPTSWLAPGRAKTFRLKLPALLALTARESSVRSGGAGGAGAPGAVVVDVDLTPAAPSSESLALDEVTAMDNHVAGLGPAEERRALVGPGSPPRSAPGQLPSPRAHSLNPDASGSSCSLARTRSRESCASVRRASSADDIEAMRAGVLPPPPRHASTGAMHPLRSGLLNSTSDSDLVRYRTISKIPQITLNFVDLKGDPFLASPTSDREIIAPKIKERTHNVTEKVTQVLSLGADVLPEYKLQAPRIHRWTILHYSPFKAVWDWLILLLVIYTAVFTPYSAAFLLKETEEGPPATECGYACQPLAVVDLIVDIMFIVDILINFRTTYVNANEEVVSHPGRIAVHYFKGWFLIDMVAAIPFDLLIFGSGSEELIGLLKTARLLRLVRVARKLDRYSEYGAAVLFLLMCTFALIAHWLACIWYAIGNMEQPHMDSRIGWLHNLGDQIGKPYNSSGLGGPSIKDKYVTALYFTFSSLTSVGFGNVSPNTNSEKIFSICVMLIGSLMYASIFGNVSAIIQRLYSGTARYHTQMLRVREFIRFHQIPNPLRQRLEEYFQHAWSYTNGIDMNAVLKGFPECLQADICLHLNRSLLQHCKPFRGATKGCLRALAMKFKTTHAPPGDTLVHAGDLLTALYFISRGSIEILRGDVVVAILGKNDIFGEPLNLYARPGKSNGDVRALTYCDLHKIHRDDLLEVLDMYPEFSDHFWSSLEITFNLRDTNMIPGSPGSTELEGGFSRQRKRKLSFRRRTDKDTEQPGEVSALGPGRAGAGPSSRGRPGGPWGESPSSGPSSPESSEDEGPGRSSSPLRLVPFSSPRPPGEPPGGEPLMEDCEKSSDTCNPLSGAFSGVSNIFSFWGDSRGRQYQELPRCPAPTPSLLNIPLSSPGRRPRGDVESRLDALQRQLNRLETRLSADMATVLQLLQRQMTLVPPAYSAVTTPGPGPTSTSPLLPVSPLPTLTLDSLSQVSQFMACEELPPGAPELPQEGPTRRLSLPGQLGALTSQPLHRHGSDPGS
row,Compound,"hERG current change (%, negative = inhibition) at 10uM [%]"
1,CCOc1ccc(CN2CCCC(C(=O)c3ccccc3OC)C2)cc1 (stereo not shown),-82
2,Cc1sc2nc(CN3CCOCC3)nc(N3CCN(S(=O)(=O)c4ccccc4)CC3)c2c1C,-41.6
3,Cc1cccc(-c2nc(CSCC(=O)N3CCN(c4ccccn4)CC3)c(C)o2)c1,-41.2
4,Nc1cc(C(=O)Nc2ccc(Cl)cc2)ccc1N1CC2CC(C1)c1cccc(=O)n1C2 (stereo not shown),-62.1
5,O=C(CN1CCOCC1)NCc1ccccc1,17.4
6,O=C(O)C(=O)O.O=C(c1ccccc1F)N1CCN(Cc2ccc3c(c2)OCO3)CC1,6.48
7,COc1ccc(C=NCCC2(O)CC(C)N(C)CC2C)cc1 (stereo not shown),8.31
8,COc1ccc(CN2CCN(c3ncccn3)CC2)c(C)c1C,-35.9
9,CN(Cc1ccccc1)CC(O)COc1ccc(CNCc2nccn2C)cc1 (stereo not shown),-72.5
10,Cn1c2c(c(=O)n(C)c1=O)C(CC(=O)Nc1ccccc1)C(=O)N2 (stereo not shown),2.49
11,Oc1ccc(/C=N/Nc2nc(N3CCCC3)nc(N3CCCC3)n2)cc1O,2.71
12,COc1ccc(CCNC(=O)C2CCN(Cc3nc(-c4cccc(Cl)c4)oc3C)CC2)cc1OC,-85.2
13,Cc1oc(-c2cccc(F)c2)nc1CN1CCCN(C(=O)c2ccco2)CC1,-74.7
14,Brc1cccc(-c2nnc3n2CCC3)c1,2.98
15,Cc1ccc(CN2CC(C(=O)NCCC3=CCCCC3)CC2=O)cc1 (stereo not shown),-19.6
16,Cc1cccc2nc(CSc3nnnn3-c3ccccc3)cn12,-41.5
17,O[C@@H]1CN(Cc2ccc(-n3cccn3)cc2)CC[C@H]1N1CCN(c2ccccc2F)CC1,-67.5
18,O=C(CN1CCN(Cc2ccc(F)cc2)CC1)Nc1ccccc1F,-35.2
19,CCCCNC(=O)c1ccc(CS(=O)(=O)c2cccc(C(F)(F)F)c2)o1,-53.5
20,O=C(CN1C(=O)c2ccccc2C1=O)N1CCN(c2nnc(-c3ccccc3)c3ccccc23)CC1,5.5
21,CCOC(=O)c1cc(-c2ccccc2)nn1CC1CC(c2cccc([N+](=O)[O-])c2)=NO1 (stereo not shown),-24.2
22,O=C(Cc1nnc(NC(=O)Nc2ccccc2F)s1)NCc1ccccc1,8.98

row,Compound,"hERG current change (%, negative = inhibition) at 10uM [%]"
1,Cc1sc2c(c1C)C(c1ccc(C(C)(C)C)cc1)=NCC(=O)N2CC(=O)Nc1nccs1,-17.9
2,O=C(O)CN1CCc2ccccc2C1,21.3
3,COCCCNC(=O)CCc1nc(-c2ccccc2)no1,9.36
4,C/C(N)=C(/C#N)C(=O)COC(=O)C1CCN(C(=O)c2ccc(Cl)cc2)CC1,-14.3
5,CCOC(=O)Cn1c2c(c(=N)c3c1CCC3)CCC2.Cl,8.34
6,COc1ccc(C2C=C(c3ccccc3)Nc3nc(CCCO)nn32)cc1 (stereo not shown),-51.8
7,CN(CC(=O)Nc1ccccc1Cl)C(=O)C1CCN(C(=O)c2ccc(F)cc2)CC1,-20.9
8,CCN1CCN(Cc2ccc(NC(=O)c3cc(NC(=O)c4ccc5n[nH]nc5c4)cc(OC)c3)cc2C(F)(F)F)CC1,21.1
9,O=C(NCCc1ccccc1)/C(=C\c1ccc([N+](=O)[O-])cc1)NC(=O)c1ccc(Br)cc1,-37.8
10,Cc1ccc(C)c2[nH]c(=O)c(CN(Cc3cccnc3)C(=S)NCc3ccco3)cc12,-61.1
11,Cc1sc2nnn(CC(=O)N3CCN(C(=O)c4ccco4)CC3)c(=O)c2c1C,-32.4
12,O=C(C1=C[C@H](C2CC2)C[C@H](OCCCCO)O1)N1CCN(Cc2ccc3c(c2)OCO3)CC1,-26.3
13,COc1ccc(OCC(O)Cn2ccnc2C)cc1 (stereo not shown),5.09
14,O=C(NCCOCCOCCNC(=O)c1ccccc1)c1ccccc1,12.7
15,CC(C)(C)OC(=O)NCCCCCNC(=O)c1[nH]cnc1C(=O)NC1CCN(C(=O)OC(C)(C)C)CC1,-78.1
16,CC1CCC(NC(=O)C2CCN(c3c4c(nc5ncnn35)CCC4)CC2)CC1 (stereo not shown),-19.3
17,CCOC(=O)c1c(CN2CCOCC2)n(-c2ccccc2)c2cc(Br)c(OC)cc12,3.27
18,CCCNC(=O)C1CC2Cn3c(nc4ccccc43)C2N1C (stereo not shown),12.8
19,CN(C)CCN(C(=O)c1ccc2c(c1)CCCC2)c1nc2c(F)cccc2s1.Cl,-14.6
20,COC(=O)c1ccc(/C=N\N2CCN(Cc3ccc(C)cc3)CC2)cc1,9.51
21,Cc1sc(NC(=O)c2ccco2)c(C(c2cccnc2)N2CCCC2)c1C (stereo not shown),-8.45
22,CCSc1nnc(NC(=O)c2cccs2)s1,-8.23

row,Compound,"hERG current change (%, negative = inhibition) at 10uM [%]"
1,O=S(=O)(c1ccc(S(=O)(=O)N2CCN(C/C=C/c3ccccc3)CC2)cc1)N1CCCC1,11.6
2,COc1ccc(CNC(=O)C(C)n2nc(C)c3c(C)n(-c4ccccc4)nc3c2=O)c(OC)c1 (stereo not shown),-8.08
3,O=C(c1ccccc1F)N1CCN(c2ccc([N+](=O)[O-])c(NCC3CCCO3)c2)CC1 (stereo not shown),-80.8
4,CCN1CCSc2ccc(C(=O)NCc3ccccc3F)cc21,-20.8
5,C#CCNC(=O)C1=C[C@@H](c2ccccc2)C[C@@H](OCCCCO)O1,-13.4
6,COc1ccc(NC(=O)N2CCN(c3cccc(C(F)(F)F)c3)CC2)cc1OC,-1.73
7,CCCN(Cc1nnc(-c2ccccc2Cl)o1)C(=O)c1oc2ccccc2c1C,-13.1
8,Cc1nc2ncnn2c(C)c1CCC(=O)N1CCOCC1,1.89
9,C[N+]1(C)[C@@H]2CC[C@H]1CC(OC(=O)C(c1ccccc1)c1ccccc1)C2.[I-] (stereo partly shown),18
10,CN1CCN(C(=O)c2sc(=S)n(-c3ccccc3)c2N)CC1,-10.2
11,Cc1ccc(C(O)Cn2nc(C)cc2C)cc1 (stereo not shown),13.7
12,CC(=O)N1N=C(c2ccccc2)CC1c1ccc2c(c1)OCO2 (stereo not shown),1.98
13,O=C(Cc1cccs1)NCc1cccc(F)c1,14.4
14,CCOC(=O)C1(CCc2ccccc2)CCN(C(=O)CCc2cnn(C)c2)CC1,-51.2
15,COc1ccc(N2CCN(C(=O)c3cccc(Br)c3)CC2)c([N+](=O)[O-])c1,-87.1
16,CC(C)C(c1nnnn1Cc1cccs1)N1CCN(C2CCCC2)CC1 (stereo not shown),-30.9
17,CCN(CC)c1ccc(/C=C(/C#N)C(=O)NCc2ccccc2)o1,2.6
18,COc1ccccc1OCC(=O)N(Cc1nnc(-c2ccccc2Cl)o1)C1CC1,-44.2
19,Cc1ccc(NS(=O)(=O)c2ccc(CCC(=O)NCCCOC(C)C)cc2)cc1,4.27
20,NC(N)=N/N=C/c1c(Cl)cccc1Cl,-10.3
21,Cc1ccccc1NC(=O)Cc1nc(COC(=O)c2cccc(O)c2)cs1,-17.7
22,Cc1ccccc1CN(c1ccc(C(=O)NCc2ccccn2)cc1)S(C)(=O)=O,-35.4

row,Compound,"hERG current change (%, negative = inhibition) at 10uM [%]"
1,CCOC(=O)[C@@H]1[C@H]2COc3ccc(Br)cc3[C@H]2N2C(=O)N(c3ccc(C)cc3)C(=O)[C@]12C,-4.14
2,O=C1c2cccnc2C(Nc2ccc(S(=O)(=O)N3CCCCCC3)cc2)N1Cc1ccccc1 (stereo not shown),-9.79
3,Cc1ccc(CNC(=S)Nc2ccc(C)c([N+](=O)[O-])c2)cc1,17.5
4,COc1cccc(NC(=O)Nc2c(C)n(C)n(-c3ccccc3)c2=O)c1,3.91
5,OCCSc1nc(-c2ccccc2)nc2c1CCC2,-12
6,COc1ccc(C(=O)/C=C/c2ccc(OC)c(O)c2)c(F)c1,-13.5
7,CCCOc1ccc(C(=O)N2CCN(c3ccc(N)cc3Cl)CC2)cc1,-31.7
8,Cc1c(C(=O)N2CCCCC2)c(S(=O)(=O)Nc2ccc(F)cc2F)c(C)n1C,21.9
9,Cc1ccc(CSc2nnc(C)c(=O)[nH]2)cc1,10.9
10,COc1ccc(S(=O)(=O)Nc2ccc3oc(C)c(C(=O)O)c3c2)cc1,21.3
11,COc1cccc(CNC(=O)CCC2CCCN(C(=O)c3cc(C)on3)C2)c1 (stereo not shown),5.3
12,Cc1ncc(CN2CCC(n3nccc3NC(=O)c3ccccc3)CC2)s1,-19
13,C=CCn1c(SCC(=O)Nc2ccc3c(c2)OCCO3)nnc1-c1ccco1,-63.3
14,COc1cccc(C2c3[nH]c4ccccc4c3C[C@H]3C(=O)N(CCCO)CC(=O)N23)c1OC (stereo partly shown),-6.83
15,Cc1cc(C(=O)CN2CCC(C)CC2)c(C)n1-c1ccccc1F,-5.74
16,COc1ccccc1NC(=O)c1ccc(-c2ccccc2[N+](=O)[O-])o1,26.7
17,CN(C)CCN(C(=O)c1ccc2c(c1)OCCO2)c1nc2c(Cl)cccc2s1.Cl,-59.3
18,COc1ccc(/C=N/OC(=O)Nc2ccccc2)cc1[N+](=O)[O-],-58.4
19,COc1ccccc1Nc1nc(N)nc(CSC(=S)N2CCCCC2)n1,0.598
